According to PubChem BioAssay AID2599 (Sanford-Burnham Center for Chemical Genomics, 2010):
In all, about 330,000 compounds went through this assay and about 5,800 (1.8%) were called active. The sample holds actives, similar compounds and a random draw of the others, so the mix is not that of the screen.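 Rule for the calls: active = inhibition above about 50% at the single tested dose (limit read from the data); inactive = the rest.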

Molecular target: Sentrin-specific protease 6 (Homo sapiens) (UniProt Q9GZR1)
Sequence (Q9GZR1 628-1112 limits assumed): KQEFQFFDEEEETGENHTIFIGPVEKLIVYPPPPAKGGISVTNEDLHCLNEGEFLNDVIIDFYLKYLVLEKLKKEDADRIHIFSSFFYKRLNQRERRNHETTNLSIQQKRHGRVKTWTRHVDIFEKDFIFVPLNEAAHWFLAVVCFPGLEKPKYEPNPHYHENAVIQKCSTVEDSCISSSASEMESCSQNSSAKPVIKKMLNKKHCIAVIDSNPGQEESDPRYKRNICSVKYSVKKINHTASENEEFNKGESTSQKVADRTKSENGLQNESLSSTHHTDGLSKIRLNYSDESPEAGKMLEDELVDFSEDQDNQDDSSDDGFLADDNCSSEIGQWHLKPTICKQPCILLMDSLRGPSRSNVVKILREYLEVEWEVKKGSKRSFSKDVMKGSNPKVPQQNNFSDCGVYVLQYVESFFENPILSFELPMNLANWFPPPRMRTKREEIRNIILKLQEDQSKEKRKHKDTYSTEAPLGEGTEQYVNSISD
Assay: inhibition of human SENP6 catalytic domain – biochemical, luminescence, uHTS, primary screen (AID 2599);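 note: plate controls were DMSO wells with enzyme for no effect and DMSO wells lacking enzyme for full effect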
Settings: Recombinant SENP6 catalytic domain, aminoluciferin luminescence; at 10 µM; active compounds read high

SMILES	inhibition
CC(=O)Nc1nc(N(C)C)nc(N(C)C)n1	-13.9% (inactive)
N#C/C(=C(/O)COC(=O)COc1ccc(Cl)cc1)c1nc2ccccc2[nH]1	-13.3% (inactive)
COc1ccc(/C=N/Nc2ccccc2C(=O)O)cc1	93.1% (active)
Cc1nnc(SCC(=O)Nc2ccc(S(=O)(=O)Nc3ccc(Cl)nn3)cc2)s1	-2.31% (inactive)
COC(=O)c1sc(NC(=S)NC(=O)c2ccc(C)cc2)nc1C	-20% (inactive)
Cc1ccc(NC(=O)c2ccn(C(=O)Nc3ccccc3)n2)c(C)c1	8.66% (inactive)
COc1cccc(C(=O)c2cc3ccc(O)cc3oc2=O)c1	101% (active)
O=C(Nc1ccc(NC(=O)c2ccco2)c(Cl)c1)c1cccc([N+](=O)[O-])c1	14.1% (inactive)
c1ccc2[nH]c(-c3nc4ccccc4[nH]3)nc2c1	97.2% (active)
N#Cc1c(N2CCCCC2)nc(N)c2c(N)nc(SCC(=O)O)cc12	74.6% (active)
COc1cccc(C(=O)Nc2nnc(S(=O)(=O)N(C)c3ccccc3)s2)c1	12.8% (inactive)
O=[N+]([O-])c1cccc(C2=NCCS2)c1	-2.08% (inactive)
CSCCC(Nc1ccc(S(=O)(=O)N2CCOCC2)cc1[N+](=O)[O-])C(=O)OCC(=O)N(C(C)C)C(C)C (stereo not given)	-3.58% (inactive)
COc1ccc(C(=O)NCC(=O)N/N=C/c2ccc([N+](=O)[O-])s2)cc1OC	48.9% (inactive)
O=C(Nc1ccc(-c2csc(Nc3cccc(C(F)(F)F)c3)n2)cc1)c1cccc(C(F)(F)F)c1	-9.78% (inactive)
CCCCc1cc(=O)oc2cc(C)cc(OCc3nn[nH]n3)c12	-1.99% (inactive)
CC(=O)c1sc(N/N=C\c2ccc(C)cc2)nc1C	23.9% (inactive)
COc1ccc(-c2nc(-c3ccccc3)no2)c(OC)c1	97.7% (active)
Cc1cc(C(=O)Cn2cnc3cc([N+](=O)[O-])ccc3c2=O)c(C)n1CC1CCCO1 (stereo not given)	-13.2% (inactive)
O=C(O)c1ccccc1-c1ccccc1C(=O)Nc1cccc2ccccc12	-15.6% (inactive)
Cc1ccc(CN2CC(C(=O)NNC(=O)Cn3ccc(C(F)(F)F)n3)CC2=O)cc1 (stereo not given)	-0.795% (inactive)
Cc1ccccc1C(=O)NC(=S)Nc1ccc(N2CCN(C(=O)c3ccccc3)CC2)cc1	2.96% (inactive)
COc1cc(/C=N/Nc2nc3ccccc3s2)ccc1O	85.4% (active)
Cc1nn(-c2ccccc2)c2[nH]c(C(F)(F)F)cc(=O)c12	-1.92% (inactive)
C/C(=N\NC(=O)c1ccccc1F)c1ccccn1	45% (inactive)

SMILES	inhibition
C=CCOc1ccc(Cl)cc1CNCCCN1CCOCC1	7.54% (inactive)
CC(OC(=O)C1CC(=O)N(Cc2ccccc2)C1)C(=O)Nc1ccccc1[N+](=O)[O-] (stereo not given)	-19.9% (inactive)
N#Cc1cccc(CSc2nnc(CCCO)n2-c2ccccc2)c1	-0.983% (inactive)
CCS(=O)(=O)Nc1ccc(C(=O)NCCSc2ccccc2)cc1	11.9% (inactive)
COc1ccc(-c2cn3ccc(C)cc3n2)cc1	-9.63% (inactive)
Cc1ccc(S(=O)(=O)N2CCN(c3ccccc3)CC2)cc1C	4.47% (inactive)
O=C(O)CC(Cn1cnnn1)c1ccccc1 (stereo not given)	-0.459% (inactive)
Cc1ccc(C(=O)Nc2ccc3c(c2)OCCO3)cc1S(=O)(=O)N1CCOCC1	7.66% (inactive)
COC(=O)C1=C(C(=O)OC)[C@@H]2N(C)c3ccccc3[C@@]23C[C@@H](C(=O)OC)N(C(C)=O)C3=N1	3.79% (inactive)
COc1ccc2c(c1OC)C(=O)OC2Nc1nc(-c2ccccc2)cs1 (stereo not given)	-5.84% (inactive)
COc1ccc(OC)c(C(=O)c2ccc(Cl)cc2)c1	6.03% (inactive)
CSCc1ccc(C(=O)Nc2cc(C)cc(C)c2)cc1	86% (active)
O=C(Nc1ccccc1Cl)O/N=C(/c1ccccc1)c1ccccn1	5.09% (inactive)
COc1ccc(CC(NC(C)=O)C(=O)NC2CCN(C(=O)C3CC3)CC2)cc1OC (stereo not given)	-9.43% (inactive)
Cc1ccc(S(=O)(=O)N(c2cccc(C)c2)C2CCS(=O)(=O)C2)cc1 (stereo not given)	7.06% (inactive)
CCOC(=O)C(NS(=O)(=O)c1ccc(C)cc1)(C(F)(F)F)P(=O)(OCC(C)C)OCC(C)C (stereo not given)	8.36% (inactive)
CN(CC(=O)Nc1ccc(Cl)cc1)CC(=O)Nc1cccc2ccccc12	-2.99% (inactive)
O=C(CN(c1ccc2c(c1)OCCO2)S(=O)(=O)c1ccccc1)Nc1ccc2c(c1)OCO2	12.2% (inactive)
Cc1cccc(OCCC(=O)Nc2ccccc2C(N)=O)c1	-32.4% (inactive)
CCCn1nnnc1NCc1ccc(OC)cc1	-1.58% (inactive)
C/C(=N\NC(=S)Nc1ccc(C)cc1)c1cc2ccccc2o1	-7.73% (inactive)
CC1CN(C(=S)SCC(=O)c2ccccc2)CC(C)O1 (stereo not given)	-20.8% (inactive)
CCN(CC)c1ccc(C(=O)N/N=C/c2ccc(N3CCOCC3)cc2)cc1	-7.9% (inactive)
CCOC(=O)CSc1nnc(-c2cccc(Br)c2)o1	-8.5% (inactive)
CCOC(=O)C(C)n1nc(-c2ccccc2)c2ccccc2c1=O (stereo not given)	16.8% (inactive)

SMILES	inhibition
CCc1ccc2oc(-c3ccc(N)cc3)nc2c1	96.1% (active)
O=C(O)Cc1ccc(NC(=O)Nc2cccc3ccccc23)cc1	-11.3% (inactive)
Oc1ccc(Br)cc1C=Nc1ccc2[nH]ncc2c1	55.4% (active)
COc1ccc(-c2csc(Nc3ccccn3)n2)cc1	81.9% (active)
CCOCCN(C=O)c1cccc(OC)c1	-10.1% (inactive)
Clc1ccc(-n2nnnc2-c2cnc(-c3ccccn3)nc2-c2cccs2)cc1	1.6% (inactive)
CC1(C)CC(=O)C=C(NCCCN2CCCC2=O)C1	4.58% (inactive)
Cc1noc(C)c1COC(=O)COc1ccc(-c2ccccc2)cc1	4.53% (inactive)
CC1=CC(=C(C#N)c2nc3ccccc3s2)C=C(C)N1c1ccc(F)cc1F	63.9% (active)
COCCCNC(=O)Cn1c(=O)n(Cc2ccccc2Cl)c(=O)c2cc(OC)c(OC)cc21	-8.65% (inactive)
COC(=O)CCSc1nccn1Cc1ccccc1	-11% (inactive)
Cc1cccc(NS(=O)(=O)c2ccc(C(=O)NCC(C)(C)N3CCOCC3)cc2)c1C	4.82% (inactive)
Cc1ccc(S(=O)(=O)N(C)C)cc1NC(=O)C(C)OC(=O)c1ccc2ccccc2n1 (stereo not given)	-0.065% (inactive)
Cc1nc2nc(CSc3nc4ccccc4s3)cc(=O)n2[nH]1	-34.9% (inactive)
O=C(NC(=S)Nc1ccc(Br)cc1F)C1CCCCC1	-12.9% (inactive)
NC(=O)c1ccc(Nc2ccc3nonc3c2[N+](=O)[O-])cc1	6.58% (inactive)
Cc1cccc(NC(=O)COc2ccc(Br)cc2C)n1	69.2% (active)
O=C(Nc1ccccc1Cc1ccccc1)c1ccc2c(c1)SC1=NS(=O)(=O)CCN12	-1.13% (inactive)
COc1ccc(CCNC(=O)COC(=O)Cc2ccccc2F)cc1	0.819% (inactive)
C/C(N)=C(\C#N)C(=O)NCCc1ccccn1	-4.65% (inactive)
Cc1c(C(=O)Nc2ccccn2)oc2ccc(Br)cc12	56.3% (active)
Cc1noc(C)c1CSc1nc2cc(S(=O)(=O)N3CCOCC3)ccc2o1	3.51% (inactive)
COc1ccc2oc(C(=O)NCc3ccco3)c(C)c2c1	-9.13% (inactive)
COc1cccc(N2CC(C(=O)NCc3n[nH]c(=O)c4ccccc34)CC2=O)c1 (stereo not given)	-13.6% (inactive)
CC(C)n1c(COc2ccccc2)nc2ccccc21	-4.84% (inactive)

SMILES	inhibition
O=C(/C=C/c1ccco1)NC(=S)Nc1ccccc1Br	6.12% (inactive)
O=C(N/N=C/c1ccc([N+](=O)[O-])cc1)C(=O)N1CCCC1	-54.5% (inactive)
O=C(Nn1c(-c2ccc(Cl)cc2)nc2ccccc2c1=O)c1cccnc1Cl	1.41% (inactive)
CC(C)OC(=O)C(C#N)c1nc2ccccc2nc1N1CCN(Cc2ccccc2)CC1 (stereo not given)	6.5% (inactive)
CC(C(=O)N1CCc2ccccc21)N(C)CC(=O)Nc1ccc(F)cc1 (stereo not given)	-18.7% (inactive)
O=C(NCCS(=O)(=O)NCc1ccc(Cl)cc1)c1ccccc1	-0.893% (inactive)
COc1ccc(C(=O)Nc2ccc3nc(N4CCCCC4)cc(C)c3c2)cc1OC	-7.43% (inactive)
COc1ccc(/C=N/NC(=O)c2cc(-c3cccc(C)c3)nc3ccccc23)cc1O	4.88% (inactive)
COc1ccccc1-c1nnc(NC(=O)c2ccc3ncsc3c2)o1	-1.73% (inactive)
CCCc1nc(N2CCN(C)CC2)c2sc(=S)n(-c3ccccc3)c2n1	8.07% (inactive)
Nc1ccc(-c2nnc(-c3ccccc3)o2)cc1	61.5% (active)
C/C(=N\NC(=O)c1ccc(C)cc1)C1C(=O)c2ccccc2C1=O	92.3% (active)
Cc1ccccc1C(=O)N1CCN(c2ccc(NC(=O)c3cccs3)cc2)CC1	-5.79% (inactive)
COc1cc(OC)c(NC(=O)C2CCCN2C(=O)OCc2ccccc2)cc1Cl (stereo not given)	-8.31% (inactive)
CSc1cccc(NC(=O)CSc2ccccc2)c1	-11% (inactive)
CCCCOc1ccc(-c2nnc(-c3ccco3)o2)cc1	67.2% (active)
Cc1ccc(N/C=C/C(=O)c2ccccc2)cc1C	95.8% (active)
Cc1cc(NC(=O)CN2C(=O)NC(CC(C)C)C2=O)no1 (stereo not given)	-8.76% (inactive)
COc1cccc(-c2ccc3c(c2)S(=O)(=O)c2cccc(C(=O)O)c2C3=O)c1OC	-1.89% (inactive)
CC(C)n1c(NCc2c[nH]c3ccccc23)nc2ccccc21	9.71% (inactive)
CCn1cc(C(=O)OCC(=O)Nc2cccc(C)c2)c(=O)c2ccc(C)nc21	-16.3% (inactive)
Cc1ccc(-n2[nH]c(C)c(/C=N/NC(=O)c3cccc([N+](=O)[O-])c3)c2=O)cc1C	27.4% (inactive)
O=C(Nc1nc2ccc([N+](=O)[O-])cc2s1)c1ccncc1	91.5% (active)
Cc1ccc(CNC(=O)CC2Sc3ccccc3NC2=O)cc1 (stereo not given)	-4.12% (inactive)
Cc1ccnc(Nc2nc3ccccc3s2)n1	78.6% (active)
